Measurements from PubChem BioAssay (Tox21).
Inconclusive results are not listed. Active and inactive are the calls of the source. Unless noted, the call rests on the fitted dose curve; in most records, active means well fitted curve in the direction sought with a large enough effect in the repeat runs; inconclusive means weak or mixed curves; inactive means no such curve, though single readings can be large; an effect the other way counts as inactive or inconclusive.

Assays:
[1] = qHTS assay to identify small molecule antagonists of the estrogen receptor beta (ER-beta) signaling pathway - cell viability counter screen (AID 1259382);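 further: HEK293T cells carrying ER-beta-UAS-bla reporter stimulated with estradiol; series mostly up to about 92 µM; nearly all actives have a fitted effect of over 55% in size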
Summary of the method: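 ER-beta-UAS-bla HEK293T cells (2,000/well, 2% charcoal-stripped FBS) were pre-incubated 6 hr at 37C, then given compound plus 1nM final 17-beta-estradiol for 16 hr. Viability was read in the same wells by CellTiter-Glo luminescence after 30 min at room temperature.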

[2] = target: Estrogen receptor (Homo sapiens) (UniProt P03372); test: qHTS assay to identify small molecule agonists of the estrogen receptor alpha (ER-alpha) signaling pathway in the presence of an antagonist (AID 1259383; calls by dose curve; further: top concentration of the series differs between compounds; nearly all actives have a fitted effect of over 15% in size)
Estrogen receptor (Homo sapiens), sequence (P03372 whole entry, looked up): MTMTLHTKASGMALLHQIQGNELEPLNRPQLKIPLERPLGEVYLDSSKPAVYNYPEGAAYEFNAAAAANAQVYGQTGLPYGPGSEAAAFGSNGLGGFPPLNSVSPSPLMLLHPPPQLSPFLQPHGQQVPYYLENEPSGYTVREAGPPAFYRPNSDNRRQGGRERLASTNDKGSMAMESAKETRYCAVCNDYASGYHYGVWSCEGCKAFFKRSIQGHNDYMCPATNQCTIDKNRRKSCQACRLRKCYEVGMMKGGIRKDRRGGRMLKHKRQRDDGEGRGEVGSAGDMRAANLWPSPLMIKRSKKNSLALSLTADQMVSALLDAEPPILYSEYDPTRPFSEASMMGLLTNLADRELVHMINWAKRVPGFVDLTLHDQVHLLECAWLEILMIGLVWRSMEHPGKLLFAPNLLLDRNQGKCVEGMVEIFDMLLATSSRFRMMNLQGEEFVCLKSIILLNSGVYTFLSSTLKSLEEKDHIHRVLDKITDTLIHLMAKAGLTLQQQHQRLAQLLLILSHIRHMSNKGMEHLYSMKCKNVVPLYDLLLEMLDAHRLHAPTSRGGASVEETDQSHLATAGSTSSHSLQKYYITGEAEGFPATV
Summary of the method: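 VM7Luc4E2 cells (endogenous full-length ER-alpha, 4×ERE-luciferase) were precultured 5 days in phenol red-free medium with 10% charcoal-stripped FBS, given 10.0nM ICI-182,780 (final), then treated with compounds at 15 concentrations for 22hr at 37C; luminescence read with ONE-Glo.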

[3] = qHTS assay to identify small molecule agonists or antagonists of the thyroid stimulating hormone receptor (TSHR) signaling pathway - wild type cell line counter screen (AID 1259384; calls by dose curve)
Summary of the method: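 Wild-type HEK293 cells were plated 18 h at 37 C/5% CO2, pin-dosed with compound plus Ro20-1724 medium, held 30 min at room temperature, then given cAMP-d2 and anti-cAMP-cryptate; fluorescence was read after 1 h. Fifteen concentrations, triplicate.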

[4] = target: Thyrotropin receptor (Homo sapiens) (UniProt P16473); test: qHTS assay to identify small molecule antagonists of the thyroid stimulating hormone receptor (TSHR) signaling pathway (AID 1259385; calls by dose curve; further: nearly all actives have a fitted effect of over 20% in size)
Thyrotropin receptor (Homo sapiens), sequence (P16473 whole entry, looked up): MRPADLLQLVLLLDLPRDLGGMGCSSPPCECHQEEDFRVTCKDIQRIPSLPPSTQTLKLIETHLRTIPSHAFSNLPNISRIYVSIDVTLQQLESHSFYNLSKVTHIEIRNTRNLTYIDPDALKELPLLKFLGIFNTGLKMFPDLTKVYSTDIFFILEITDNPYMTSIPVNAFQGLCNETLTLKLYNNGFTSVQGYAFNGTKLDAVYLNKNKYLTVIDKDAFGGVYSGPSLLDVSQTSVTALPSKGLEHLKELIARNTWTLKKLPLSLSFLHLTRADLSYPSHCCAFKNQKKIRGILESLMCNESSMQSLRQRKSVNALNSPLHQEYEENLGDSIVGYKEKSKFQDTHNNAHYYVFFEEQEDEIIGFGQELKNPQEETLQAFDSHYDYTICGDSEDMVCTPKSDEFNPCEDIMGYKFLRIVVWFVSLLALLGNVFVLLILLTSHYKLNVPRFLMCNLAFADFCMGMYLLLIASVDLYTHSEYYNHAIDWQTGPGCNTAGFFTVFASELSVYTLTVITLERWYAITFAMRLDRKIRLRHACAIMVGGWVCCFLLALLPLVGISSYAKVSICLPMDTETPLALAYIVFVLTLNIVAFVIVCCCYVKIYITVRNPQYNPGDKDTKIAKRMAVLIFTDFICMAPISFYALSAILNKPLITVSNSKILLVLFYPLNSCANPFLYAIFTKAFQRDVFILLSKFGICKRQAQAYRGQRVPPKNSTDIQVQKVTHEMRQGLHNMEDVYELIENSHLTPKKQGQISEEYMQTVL
Summary of the method: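 TSHR-HEK293 cells were plated and held 18 h at 37C/5% CO2, then given compound plus Ro20-1724 and stimulated with TSH at 1.5 ng/mL final. After 30 min at room temperature, cAMP was detected with cAMP-d2/anti-cAMP-cryptate (1 h) by fluorescence.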

[5] = qHTS assay to identify small molecule agonists of the estrogen receptor alpha (ER-alpha) signaling pathway in the presence of an antagonist - cell viability counter screen (AID 1259386);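 further: series mostly up to about 92 µM; cells exposed to compounds for 22 h at 37 °C before the viability read; nearly all actives have a fitted effect of over 30% in size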
Summary of the method: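 VM7Luc4E2 cells (endogenous full-length ER-alpha, 4×ERE-luciferase) were held 5 days in phenol red-free medium with 10% charcoal-stripped FBS, plated, then given 10.0nM ICI-182,780 and compounds at 15 concentrations for 22hr at 37C; viability read by CellTiter-Fluor fluorescence.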

[6] = target: Progesterone receptor (Homo sapiens) (UniProt P06401); test: qHTS assay to identify small molecule agonists of the progesterone receptor (PR) signaling pathway (AID 1346784; calls by dose curve; further: nearly all actives have a fitted effect of over 30% in size)
Progesterone receptor (Homo sapiens), sequence (P06401 whole entry, looked up): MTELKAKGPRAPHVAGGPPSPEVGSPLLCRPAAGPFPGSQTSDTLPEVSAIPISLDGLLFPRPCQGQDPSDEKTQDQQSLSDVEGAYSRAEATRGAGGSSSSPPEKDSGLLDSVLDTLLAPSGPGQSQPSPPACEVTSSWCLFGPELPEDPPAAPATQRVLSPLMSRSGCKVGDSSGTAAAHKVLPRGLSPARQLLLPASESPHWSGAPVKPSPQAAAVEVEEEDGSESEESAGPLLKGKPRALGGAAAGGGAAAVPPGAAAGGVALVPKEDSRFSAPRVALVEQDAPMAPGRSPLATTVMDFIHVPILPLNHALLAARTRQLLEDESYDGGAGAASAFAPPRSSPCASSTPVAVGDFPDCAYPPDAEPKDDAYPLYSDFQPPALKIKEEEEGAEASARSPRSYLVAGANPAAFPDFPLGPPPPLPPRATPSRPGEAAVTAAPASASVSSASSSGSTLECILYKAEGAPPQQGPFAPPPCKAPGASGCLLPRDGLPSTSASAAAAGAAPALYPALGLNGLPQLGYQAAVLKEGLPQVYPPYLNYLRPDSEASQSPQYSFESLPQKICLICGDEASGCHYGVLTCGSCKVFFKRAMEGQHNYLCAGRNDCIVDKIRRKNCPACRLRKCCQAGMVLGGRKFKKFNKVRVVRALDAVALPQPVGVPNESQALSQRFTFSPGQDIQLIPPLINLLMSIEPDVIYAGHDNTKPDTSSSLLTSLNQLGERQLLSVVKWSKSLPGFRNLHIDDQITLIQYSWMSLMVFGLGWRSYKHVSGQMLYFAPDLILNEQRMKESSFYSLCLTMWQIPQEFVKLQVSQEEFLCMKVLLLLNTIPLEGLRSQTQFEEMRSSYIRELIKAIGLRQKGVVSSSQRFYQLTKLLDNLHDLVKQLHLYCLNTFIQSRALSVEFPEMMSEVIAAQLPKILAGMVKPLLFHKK
Summary of the method: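 Reporter assay, GripTite PR-UAS-bla HEK 293T cells: 16 hr exposure to DMSO-dissolved compounds at 37C, 5% CO2, in steroid-depleted (2% charcoal-stripped FBS) medium; beta-lactamase measured by FRET fluorescence.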

[7] = target: Progesterone receptor (Homo sapiens) (UniProt P06401); test: qHTS assay to identify small molecule antagonists of the progesterone receptor (PR) signaling pathway (AID 1346795; active means well fitted inhibition curve with a large enough effect in the signal ratio in the repeat runs, not every such curve was filed as active; the % refers to the signal ratio)
Summary of the method: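 Stimulus R5020 at 1 nM final; cells HEK293T PR-UAS-bla; medium with 2% charcoal-stripped FBS; compound exposure 16 hr at 37C, 5% CO2; detection by FRET beta-lactamase substrate, 2 hr, room temperature.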

[8] = qHTS assay to identify small molecule antagonists of the progesterone receptor (PR) signaling pathway - cell viability counter screen (AID 1346798); further: series mostly up to about 92 µM; nearly all actives have a fitted effect of over 50% in size
Summary of the method: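 In the same plates used for the beta-lactamase readout, cell viability of compound- and R5020-treated PR-UAS-bla HEK293T cells (16 hr, 37C) was assessed by CellTiter-Glo luminescence.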

[9] = qHTS assay to identify small molecule agonists of the progesterone receptor (PR) signaling pathway - cell viability counter screen (AID 1346799; calls by dose curve; further: nearly all actives have a fitted effect of over 45% in size)
Summary of the method: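 Multiplexed viability read: CellTiter-Glo luminescence, 30 min RT, following LiveBLAzer FRET measurement on PR-UAS-bla HEK293T cells exposed to compounds 16 hr.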

[10] = qHTS assay to identify small molecule antagonists of the TGF-beta/Smad signaling pathway - cell viability counter screen (AID 1346824); further: nearly all actives have a fitted effect of over 50% in size
Summary of the method: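 SBE-bla HEK 293T cells were plated overnight at 37 C, then given compounds in DMSO plus TGF-beta1 (added as 0.25 ng/mL solution) for 5 hr. After the bla read, CellTiter-Glo was added to the same wells and luminescence read after 30 min at room temperature.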

[11] = qHTS assay to identify small molecule agonists of the TGF-beta/Smad signaling pathway - cell viability counter screen (AID 1346829); further: top concentration of the series differs between compounds; nearly all actives have a fitted effect of over 45% in size
Summary of the method: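 Compound-treated SBE-bla HEK 293T cells (5 hr, 37 C) were assessed for viability with CellTiter-Glo in parallel with the reporter read.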

[12] = qHTS assay to identify small molecule agonists of the TGF-beta/Smad signaling pathway (AID 1346859; active means well fitted activation curve with a large enough effect in the signal ratio in the repeat runs, not every such curve was filed as active; the % refers to the signal ratio; further: series mostly up to about 77 µM)
Summary of the method: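 Screening used HEK 293T SBE-bla cells at 4,000/well. Test agents: 5 hr, 37 C. Detection: FRET substrate, 2 hr RT, then excitation 405 nm with emissions at 460 and 530 nm.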

[13] = Human pregnane X receptor (PXR) small molecule agonists, qHTS cell viability counter screen (AID 1346977); further: nearly all actives have a fitted effect of over 50% in size
Summary of the method: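 In each well, the PXR reporter HepG2 line was checked for viability: CellTiter-Fluor reagent added 23hr post-dosing, fluorescence read after 1hr incubation at 37C.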

[14] = Caspase-3/7 induction in HepG2 cells by small molecules, qHTS assay (AID 1346978); further: nearly all actives have a fitted effect of over 15% in size
Summary of the method: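 Wild-type HepG2 cells (2,000/well) were settled 5 h at 37 C, 5% CO2, then exposed to compounds in DMSO for 17 h. Caspase-3/7 activity was read by luminescence 30 min after adding Caspase-Glo 3/7 reagent at room temperature.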

[15] = Caspase-3/7 induction in CHO-K1 cells by small molecules, qHTS cell viability counter screen (AID 1346979); further: nearly all actives have a fitted effect of over 35% in size
Summary of the method: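 Following a 5hr settling period, CHO-K1 cells at 1,500 per well received DMSO-dissolved compounds. Cell viability was quantified 16hr later by CellTiter-Fluor fluorescence, measured after 1hr with reagent at 37C.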

[16] = Caspase-3/7 induction in CHO-K1 cells by small molecules, qHTS assay (AID 1346980); further: nearly all actives have a fitted effect of over 15% in size
Summary of the method: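 Wild-type cells were seeded at 1,500 per well and settled 5 hr at 37 C, 5% CO2, then exposed to DMSO-dissolved compounds for 17 hr. Caspase-Glo 3/7 reagent was added, and luminescence was read after 30min at room temperature.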

[17] = Caspase-3/7 induction in HepG2 cells by small molecules, qHTS cell viability counter screen (AID 1346981); further: series mostly up to about 92 µM; nearly all actives have a fitted effect of over 30% in size
Summary of the method: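 Wild-type HepG2 cells (2,000/well) were allowed to settle for 5 hr at 37 C, 5% CO2, then dosed with compounds in DMSO by pin transfer. After 16 hr at 37 C, CellTiter-Fluor was added and fluorescence read 1 hr later.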

[18] = target: Nuclear receptor subfamily 1 group I member 2 (Homo sapiens) (UniProt O75469); test: Human pregnane X receptor (PXR) small molecule agonists, qHTS assay (AID 1346982); further: nearly all actives have a fitted effect of over 35% in size
Nuclear receptor subfamily 1 group I member 2 (Homo sapiens), sequence (O75469 whole entry, looked up): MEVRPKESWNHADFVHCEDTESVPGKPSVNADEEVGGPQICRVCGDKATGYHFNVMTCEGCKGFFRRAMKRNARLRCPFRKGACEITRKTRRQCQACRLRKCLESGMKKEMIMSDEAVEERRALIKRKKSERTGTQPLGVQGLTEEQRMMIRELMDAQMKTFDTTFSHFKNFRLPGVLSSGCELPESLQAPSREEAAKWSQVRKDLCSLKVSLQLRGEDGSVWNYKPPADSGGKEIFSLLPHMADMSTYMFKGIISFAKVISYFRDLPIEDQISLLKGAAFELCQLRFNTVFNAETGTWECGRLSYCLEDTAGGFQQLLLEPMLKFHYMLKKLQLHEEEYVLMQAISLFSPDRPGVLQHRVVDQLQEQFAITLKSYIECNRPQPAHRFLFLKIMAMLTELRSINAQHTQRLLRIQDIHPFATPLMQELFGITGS
Summary of the method: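 PXR-Luc HepG2 cells (CYP3A4 promoter-driven luciferase) were seeded in medium with 5% charcoal-stripped FBS, left 5 hr at 37 C, then exposed to compounds in DMSO for 24 hr. Luminescence was read after ONE-Glo addition.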

[19] = target: Thyrotropin-releasing hormone receptor (Homo sapiens) (UniProt P34981); test: qHTS assay to identify small molecule antagonists of the thyrotropin-releasing hormone receptor (TRHR) signaling pathway (AID 1346877; active means well fitted inhibition curve with a large enough effect in the repeat runs, not every such curve was filed as active; further: series mostly up to about 51 µM)
Thyrotropin-releasing hormone receptor (Homo sapiens), sequence (P34981 whole entry, looked up): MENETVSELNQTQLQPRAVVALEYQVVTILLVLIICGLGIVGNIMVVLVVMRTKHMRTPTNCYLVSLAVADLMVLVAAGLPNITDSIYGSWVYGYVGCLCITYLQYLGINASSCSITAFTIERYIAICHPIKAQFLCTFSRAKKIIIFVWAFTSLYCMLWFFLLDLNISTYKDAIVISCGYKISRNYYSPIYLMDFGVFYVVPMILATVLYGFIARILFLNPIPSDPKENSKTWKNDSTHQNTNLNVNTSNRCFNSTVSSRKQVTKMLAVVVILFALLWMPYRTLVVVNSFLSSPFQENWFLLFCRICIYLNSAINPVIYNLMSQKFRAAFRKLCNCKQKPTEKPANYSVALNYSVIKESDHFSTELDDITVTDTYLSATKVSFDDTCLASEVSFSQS
Summary of the method: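 TRHR-expressing HEK293 cells were seeded, cultured 18 h at 37 °C, then loaded with calcium dye for 2 h. Compounds were pre-incubated 5 min at room temperature before 1 nM TRH (final) was added, and kinetic fluorescence was recorded for 3 min.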

[20] = target: Thyrotropin-releasing hormone receptor (Homo sapiens) (UniProt P34981); test: qHTS assay to identify small molecule agonists of the thyrotropin-releasing hormone receptor (TRHR) signaling pathway (AID 1346891; calls by dose curve; further: series mostly up to about 58 µM)
Summary of the method: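 Readout was intracellular calcium fluorescence in TRHR-Hek293 cells. Cells were incubated 18 h, dye-loaded 2 h at 37 °C, and treated with compound in agonist mode.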
On the % scale 0 is the no-effect control and ±100 the full control effect.

CC1CC(=O)CC(C)(C)C1 (centres undefined)
inactive: outcome [1] | Potency [2] | outcome [3] | outcome [4] | outcome [5] | Potency [6] | Potency [7] | outcome [8] | outcome [9] | outcome [10] | outcome [11] | outcome [12] | outcome [13] | outcome [14] | Potency [15] | outcome [16] | outcome [17] | Potency [18]

CCCCOC(=O)[C@H](C)O
inactive: outcome [1] | Potency [2] | outcome [3] | outcome [4] | outcome [5] | Potency [6] | Potency [7] | outcome [9] | outcome [10] | outcome [11] | outcome [12] | outcome [19] | outcome [20] | outcome [13] | outcome [14] | Potency [15] | outcome [16] | outcome [17] | Potency [18]

CC(C)OC(=O)OCOP(=O)(CO[C@H](C)Cn1cnc2c(N)ncnc21)OCOC(=O)OC(C)C
inactive: outcome [1] | Potency [2] | outcome [3] | outcome [4] | outcome [5] | Potency [6] | Potency [7] | outcome [8] | outcome [10] | outcome [11] | outcome [12] | outcome [13] | outcome [14] | Potency [15] | outcome [16] | outcome [17] | Potency [18]

CCN1CCCC1CN (centres undefined)
inactive: outcome [1] | Potency [2] | outcome [3] | outcome [4] | outcome [5] | Potency [6] | Potency [7] | outcome [8] | outcome [10] | outcome [11] | outcome [12] | outcome [19] | outcome [20] | outcome [13] | outcome [14] | Potency [15] | outcome [16] | outcome [17] | Potency [18]

CC1(C)CC(OC(=O)CCCCCCCCC(=O)OC2CC(C)(C)NC(C)(C)C2)CC(C)(C)N1
inactive: activity change, negative = cytotoxicity [1] -21.6% [at 19 µM] | activation [2] -0.324% [at 19 µM] | cAMP activity change [3] -0.26% [at 18.9 µM] | activity change, negative = inhibition [4] -9.89% [at 19 µM] | activity change, negative = cytotoxicity [5] -0.743% [at 19 µM] | activation [6] 0.194% [at 19 µM] | activity change, negative = inhibition [7] 5.15% [at 18.9 µM] | activity change, negative = cytotoxicity [8] -13.3% [at 18.9 µM] | activity change, negative = cytotoxicity [9] 0.742% [at 19 µM] | viability change, negative = cytotoxic [10] -1.01% [at 15.8 µM] | activity change, negative = cytotoxicity [11] 11.9% [at 15.8 µM] | activity, negative = inhibition [19] 0.698% [at 10.5 µM] | activation [20] 0.325% [at 11.8 µM] | caspase activation [14] 0.485% [at 19 µM] | activity change, negative = cytotoxicity [15] -1.35% [at 19 µM] | caspase-3/7 activation [16] -0.118% [at 19 µM] | activity change, negative = cytotoxicity [17] -0.861% [at 19 µM] | activation [18] 26.4% [at 19 µM]

CN(C)CCN(C)CCO
inactive: outcome [1] | Potency [2] | outcome [3] | outcome [4] | outcome [5] | Potency [6] | Potency [7] | outcome [8] | outcome [9] | outcome [10] | outcome [11] | outcome [12] | outcome [13] | outcome [14] | Potency [15] | outcome [16] | outcome [17] | Potency [18]

N[C@@H](CSCCCO)C(=O)O
inactive: activity change, negative = cytotoxicity [1] 8.62% [at 19 µM] | activation [2] -1.71% [at 19 µM] | cAMP activity change [3] -1.7% [at 18.9 µM] | activity change, negative = inhibition [4] -0.731% [at 19 µM] | activity change, negative = cytotoxicity [5] -1.24% [at 19 µM] | activation [6] -0.517% [at 19 µM] | activity change, negative = inhibition [7] 8.75% [at 18.9 µM] | activity change, negative = cytotoxicity [8] -3.41% [at 18.9 µM] | activity change, negative = cytotoxicity [9] 4.73% [at 19 µM] | viability change, negative = cytotoxic [10] -0.153% [at 15.8 µM] | activity change, negative = cytotoxicity [11] 6.47% [at 15.8 µM] | activation [12] 6.83% [at 15.8 µM] | activity, negative = inhibition [19] -0.484% [at 10.5 µM] | activation [20] -0.038% [at 11.8 µM] | activity change, negative = cytotoxicity [13] 9.45% [at 19 µM] | caspase activation [14] -0.396% [at 19 µM] | activity change, negative = cytotoxicity [15] 1.3% [at 19 µM] | caspase-3/7 activation [16] 0.125% [at 19 µM] | activity change, negative = cytotoxicity [17] -2.1% [at 19 µM] | activation [18] -4.99% [at 19 µM]
